Records with an inconclusive call do not appear. Calls of active or inactive are those of the source.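 Rule for the calls, unless noted: active = binding below the plate cutoff, the plate median minus 3 SD, with a reading above zero; inconclusive = below the plate cutoff but reading exactly zero; inactive = the rest.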
Assays:
[1] = yeast TOR pathway RPL19A-GFP modulators, primary screen, cell-based, S. cerevisiae, multiplex flow cytometry (AID 1862; in the data active = percent of DMSO control GFP below about 86%;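 note: lower values mimic rapamycin by blocking the RPL19A rise seen in DMSO cells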); conditions: S. cerevisiae RPL19A-GFP strain, flow cytometry fluorescence, 3 h; at 10 µM; stronger effect = lower value
[2] = modulators of MEP2-GFP levels in yeast, primary screen, S. cerevisiae, multiplex flow cytometry (AID 1867;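 active = GFP response, as percent of the DMSO control, above the screen-wide mean plus 3 SD, about 139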;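 note: median GFP channel fluorescence of barcode-gated MEP2-GFP cells measured by flow cytometry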); conditions: S. cerevisiae MEP2-GFP strain, 3 h, at 10 µM, stronger effect = higher value, 100% means same as DMSO wells
[3] = modulators of CIT2-GFP expression in yeast, primary screen, S. cerevisiae, GFP fusion, multiplex flow cytometry (AID 1870;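 active = percent response above a set limit, the screen-wide mean plus 3 SD, cut at about 130% in these data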;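 note: barcoded CIT2-GFP strain pooled with four other GFP strains with rapamycin as positive control; median GFP fluorescence per well over plate mean of DMSO wells so 100% = DMSO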); conditions: 3 h, at 10 µM, stronger effect = higher value
[4] = modulators of LAP4-GFP expression in yeast, primary screen, S. cerevisiae, multiplex flow cytometry (AID 1873;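 active = GFP signal, as percent of the solvent control, above the screen mean plus 3 SD, about 149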); conditions: 3 h, at 10 µM, stronger effect = higher value
[5] = modulators of AGP1-GFP expression in yeast TOR pathway, primary screen, cell-based, multiplex flow cytometry, S. cerevisiae (AID 1887;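 active = GFP signal above the screen-wide mean plus 3 SD, that is over about 124.5% of the solvent control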;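 note: AGP1-GFP fusion strain of S. cerevisiae within a five-strain barcoded multiplex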); conditions: 3 h, at 10 µM, stronger effect = higher value
[6] = inhibitors of CD8+ T cell-vesicle binding, pilot screen, LFA-1/ICAM-1 modulator project, MLPCN validation set, flow cytometry (AID 2523;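 active = response below a set limit, under 55% cells CD8-positive and vesicle-bound, and CD8 cells' 90th-percentile brightness under 279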;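 for vesicle binding response: mean PE anti-B7-1 fluorescence of CD8+ cells relative to row control; 100% = QL9-loaded vesicles with DMSO vehicle in the same plate row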); conditions: 2C mouse CD8+ T cells, at 7 µM, stronger effect = lower value; double positive events: measured here: CD8+/vesicle+ event percentage
[7] = target: Integrin beta-1 (Homo sapiens) + Integrin alpha-4 (Homo sapiens) (UniProt P13612+P05556); assay: inhibition of HUTS-21 binding to VLA-4, pilot screen, VLA-4 allosteric modulator project, U937 cells, HUTS-21 mAb, flow cytometry, validation set (AID 2674;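 active = inhibition above 50%, about 3 SD of the validation set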;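 note: antibody binding induced by the VLA-4 ligand LDV present at three times its Kd; 0% = LDV ligand with antibody and no compound and 100% = antibody without LDV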); conditions: HUTS-21 LIBS mAb binding, at 6.7 µM, stronger effect = higher value, binding induced by LDV ligand
Integrin beta-1 (Homo sapiens) + Integrin alpha-4 (Homo sapiens), sequence (P05556 whole entry, looked up): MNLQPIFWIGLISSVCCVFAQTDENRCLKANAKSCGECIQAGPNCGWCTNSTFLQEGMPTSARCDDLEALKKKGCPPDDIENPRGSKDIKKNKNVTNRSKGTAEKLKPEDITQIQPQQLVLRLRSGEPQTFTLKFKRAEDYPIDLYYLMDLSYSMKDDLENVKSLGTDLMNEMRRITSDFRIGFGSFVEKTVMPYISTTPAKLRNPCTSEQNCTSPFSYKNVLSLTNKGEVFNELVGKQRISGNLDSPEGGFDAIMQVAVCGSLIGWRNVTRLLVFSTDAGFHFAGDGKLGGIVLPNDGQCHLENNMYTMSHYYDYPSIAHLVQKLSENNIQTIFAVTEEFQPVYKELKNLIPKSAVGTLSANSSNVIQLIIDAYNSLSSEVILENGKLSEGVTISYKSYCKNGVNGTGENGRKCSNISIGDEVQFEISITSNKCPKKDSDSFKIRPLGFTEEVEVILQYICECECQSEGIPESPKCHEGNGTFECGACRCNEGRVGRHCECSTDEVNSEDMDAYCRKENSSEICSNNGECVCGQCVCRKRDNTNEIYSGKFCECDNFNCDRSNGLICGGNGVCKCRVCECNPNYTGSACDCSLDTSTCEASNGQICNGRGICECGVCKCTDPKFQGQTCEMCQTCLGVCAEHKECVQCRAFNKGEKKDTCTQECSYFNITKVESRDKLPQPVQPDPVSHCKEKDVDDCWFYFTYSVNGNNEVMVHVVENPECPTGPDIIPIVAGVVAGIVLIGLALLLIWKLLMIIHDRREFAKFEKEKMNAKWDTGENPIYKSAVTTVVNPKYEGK
Integrin beta-1 (Homo sapiens) + Integrin alpha-4 (Homo sapiens), sequence (P13612 whole entry, looked up): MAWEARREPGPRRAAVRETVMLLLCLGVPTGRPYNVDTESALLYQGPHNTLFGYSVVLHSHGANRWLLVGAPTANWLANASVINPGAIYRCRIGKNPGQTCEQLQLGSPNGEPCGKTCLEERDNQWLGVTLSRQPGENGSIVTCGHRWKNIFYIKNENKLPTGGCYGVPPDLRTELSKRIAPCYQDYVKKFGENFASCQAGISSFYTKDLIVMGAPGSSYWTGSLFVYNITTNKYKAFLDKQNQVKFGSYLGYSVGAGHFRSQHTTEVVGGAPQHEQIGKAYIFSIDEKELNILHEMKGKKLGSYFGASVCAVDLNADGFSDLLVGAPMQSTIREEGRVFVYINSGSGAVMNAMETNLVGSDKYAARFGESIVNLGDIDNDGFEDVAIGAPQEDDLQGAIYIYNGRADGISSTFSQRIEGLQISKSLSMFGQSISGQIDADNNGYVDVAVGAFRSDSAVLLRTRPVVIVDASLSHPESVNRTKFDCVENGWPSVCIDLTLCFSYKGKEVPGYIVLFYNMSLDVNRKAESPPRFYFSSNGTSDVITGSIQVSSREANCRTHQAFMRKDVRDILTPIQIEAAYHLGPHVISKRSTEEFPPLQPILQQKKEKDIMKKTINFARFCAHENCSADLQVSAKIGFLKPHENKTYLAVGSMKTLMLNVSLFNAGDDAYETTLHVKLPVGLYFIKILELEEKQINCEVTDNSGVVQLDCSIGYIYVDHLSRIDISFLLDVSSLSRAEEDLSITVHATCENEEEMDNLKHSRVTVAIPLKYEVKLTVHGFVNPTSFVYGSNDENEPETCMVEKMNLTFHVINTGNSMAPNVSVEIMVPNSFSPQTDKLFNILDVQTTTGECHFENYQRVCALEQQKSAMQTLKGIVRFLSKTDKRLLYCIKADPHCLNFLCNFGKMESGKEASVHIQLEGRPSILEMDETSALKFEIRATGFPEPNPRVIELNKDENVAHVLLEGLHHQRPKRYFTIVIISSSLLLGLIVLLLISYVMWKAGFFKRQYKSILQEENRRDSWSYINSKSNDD

[8] = superoxide lowering in aged yeast cells, pilot screen, validation compound set (AID 2706;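 active = superoxide response below 65% of plate, a cut near 3 SD across the whole screen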;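 note: yeast exposed to compound for one week at 30 degrees C before staining; 100% = mean of all compound wells on the same plate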); conditions: S. cerevisiae aging, superoxide DHE fluorescence; at 10 µM; stronger effect = lower value
[9] = target: Beta-adrenergic receptor kinase 1 (Homo sapiens) (UniProt P25098); assay: GRK2 binders displacing RNA aptamer, biochemical, validation, human GRK2, bead flow cytometry (AID 488806;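 active = aptamer binding inhibition above 30%, about 3 SD of noise from non-fluorescent compounds; inactive = inhibition at or below 30%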); conditions: bead-bound GRK2, FAM-aptamer displacement, at 10 µM, stronger effect = higher value
Beta-adrenergic receptor kinase 1 (Homo sapiens), sequence (P25098 whole entry, looked up): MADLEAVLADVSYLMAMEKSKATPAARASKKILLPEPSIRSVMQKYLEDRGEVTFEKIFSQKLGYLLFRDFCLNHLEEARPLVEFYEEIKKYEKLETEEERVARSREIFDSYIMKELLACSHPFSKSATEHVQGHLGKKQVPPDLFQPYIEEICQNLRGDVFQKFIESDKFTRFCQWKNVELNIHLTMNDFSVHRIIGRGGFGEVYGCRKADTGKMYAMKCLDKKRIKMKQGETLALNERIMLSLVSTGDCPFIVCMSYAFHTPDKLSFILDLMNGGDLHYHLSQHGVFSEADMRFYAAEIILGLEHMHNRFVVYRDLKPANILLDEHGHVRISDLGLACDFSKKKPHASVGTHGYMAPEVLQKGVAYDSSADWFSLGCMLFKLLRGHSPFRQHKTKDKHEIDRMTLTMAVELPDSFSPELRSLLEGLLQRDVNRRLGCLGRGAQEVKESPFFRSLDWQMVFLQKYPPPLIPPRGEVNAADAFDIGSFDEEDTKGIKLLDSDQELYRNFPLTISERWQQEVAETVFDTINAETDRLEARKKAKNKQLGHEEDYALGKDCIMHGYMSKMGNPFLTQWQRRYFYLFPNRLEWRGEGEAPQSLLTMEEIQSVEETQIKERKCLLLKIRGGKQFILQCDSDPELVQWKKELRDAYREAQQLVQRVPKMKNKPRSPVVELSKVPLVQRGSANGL

[10] = target: Beta-2 adrenergic receptor (Homo sapiens) (UniProt P07550); assay: beta2AR agonists driving receptor internalization, pilot screen, cell-based, FAP fluorogen, flow cytometry, validation set (AID 504459;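 active = percent response above 42, roughly 3 SD of non-fluorescent test compounds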;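 note: agonist-driven loss of surface beta2AR via internalization measured by FAP dye flow cytometry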); conditions: Am2.2-beta2AR cells, FAP surface receptor flow cytometry; at 10 µM; stronger effect = higher value
Beta-2 adrenergic receptor (Homo sapiens), sequence (P07550 whole entry, looked up): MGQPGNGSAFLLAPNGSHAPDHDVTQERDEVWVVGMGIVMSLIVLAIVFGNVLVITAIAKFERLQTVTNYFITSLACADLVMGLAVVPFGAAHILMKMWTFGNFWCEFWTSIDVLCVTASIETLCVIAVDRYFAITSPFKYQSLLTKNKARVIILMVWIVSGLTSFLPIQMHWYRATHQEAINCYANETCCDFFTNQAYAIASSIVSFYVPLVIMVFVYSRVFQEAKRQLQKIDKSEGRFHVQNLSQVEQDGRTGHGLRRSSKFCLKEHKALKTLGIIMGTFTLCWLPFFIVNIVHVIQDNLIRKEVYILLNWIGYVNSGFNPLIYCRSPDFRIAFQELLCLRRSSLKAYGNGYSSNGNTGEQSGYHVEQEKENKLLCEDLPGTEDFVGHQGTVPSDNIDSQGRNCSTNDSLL

[11] = target: AP-2 complex subunit beta (Homo sapiens) (UniProt P63010); assay: inhibitors of arrestin peptide binding to AP2, pilot screen, biochemical, validation set, GST-AP2 beads, flow cytometry (AID 504541;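 active = inhibition above 54%, about 3 SD of non-fluorescent compounds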;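 note: AP2 carries R879A mutation and is captured from E. coli lysate; bead-bound FITC arrestin peptide fluorescence measuring arrestin peptide binding to AP2; 0% = DMSO wells and 100% = excess unlabeled arrestin peptide control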); conditions: FITC arrestin peptide, at 10 µM, stronger effect = higher value, AP2 beta2 appendage fragment, R879A mutant
AP-2 complex subunit beta (Homo sapiens), sequence (P63010 whole entry, looked up, the tested form may be a part, one chain of several): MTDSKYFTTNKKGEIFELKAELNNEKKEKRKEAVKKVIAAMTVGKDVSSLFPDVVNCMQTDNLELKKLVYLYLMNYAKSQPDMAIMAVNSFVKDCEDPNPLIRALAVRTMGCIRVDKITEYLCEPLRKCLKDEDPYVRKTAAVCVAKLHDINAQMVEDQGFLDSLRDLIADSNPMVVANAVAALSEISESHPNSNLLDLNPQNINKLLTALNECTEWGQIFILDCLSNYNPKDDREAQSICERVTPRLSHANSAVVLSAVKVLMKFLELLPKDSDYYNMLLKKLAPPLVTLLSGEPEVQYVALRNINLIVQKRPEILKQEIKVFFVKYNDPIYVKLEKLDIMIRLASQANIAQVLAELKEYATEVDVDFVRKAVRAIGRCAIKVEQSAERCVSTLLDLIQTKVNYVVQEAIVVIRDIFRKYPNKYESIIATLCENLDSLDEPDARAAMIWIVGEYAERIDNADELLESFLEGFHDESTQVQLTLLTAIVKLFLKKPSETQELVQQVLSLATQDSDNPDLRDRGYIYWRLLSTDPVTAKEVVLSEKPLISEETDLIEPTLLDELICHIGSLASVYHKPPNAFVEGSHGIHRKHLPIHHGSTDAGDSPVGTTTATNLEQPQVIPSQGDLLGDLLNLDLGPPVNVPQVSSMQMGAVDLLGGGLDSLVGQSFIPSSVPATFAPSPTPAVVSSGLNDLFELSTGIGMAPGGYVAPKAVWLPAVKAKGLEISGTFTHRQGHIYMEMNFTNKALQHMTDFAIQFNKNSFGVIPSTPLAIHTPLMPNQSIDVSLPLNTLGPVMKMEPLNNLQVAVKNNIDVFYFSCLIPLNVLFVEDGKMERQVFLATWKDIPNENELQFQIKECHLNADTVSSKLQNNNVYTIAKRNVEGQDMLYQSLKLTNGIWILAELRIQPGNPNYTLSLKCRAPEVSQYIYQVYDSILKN

[12] = yeast V-ATPase proton transport modulators, S. cerevisiae, pHLuorin, HTS validation (AID 504600; in the data active = response above about 15%;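 note: plate controls were DMSO for no effect and reference compound for full effect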); conditions: S. cerevisiae pHLuorin cytosolic pH, at 10 µM, stronger effect = higher value
[13] = tested on: anti-desmoglein-3 scFv antibody binding to human DSG3; assay: inhibitors of anti-DSG3 scFv binding to DSG3, pilot screen, biochemical, validation compound set, bead-based, flow cytometry (AID 588368); conditions: Protein G beads, DSG3-Fc, scFv-GFP binding, at 10 µM, stronger effect = lower value;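 note: signal is the median channel fluorescence of bead-bound GFP antibody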
[14] = inhibitors of fungal efflux pumps CDR1, CDR2, MDR1, pilot screen, validation compound set, multiplex, phenotypic (AID 588506;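 active = efflux inhibition above 0.42, the validation set average plus 4 SD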;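 note: Nile Red retained in cells so higher fluorescence means more efflux inhibition; 0 = negative control wells and 1 = enniatin B 25 µM full block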); conditions: S. cerevisiae pump-expressing triplex, Nile Red efflux flow cytometry; at 10 µM; stronger effect = higher value; the pumps come from Candida albicans
[15] = target: ATP-binding cassette sub-family B member 6 (Homo sapiens) (UniProt Q9NP58); assay: ABCB6 transporter inhibitors, pilot screen, K562-ABCB6 cells, flow cytometry, validation set (AID 588550;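 active = inhibition above the screen-wide mean plus 3 SD, about 51%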;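 note: 0% = DMSO wells and 100% = benzethonium chloride 70 µM positive control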); conditions: K562-ABCB6 porphyrin accumulation, 1 h, at 10 µM, stronger effect = higher value
ATP-binding cassette sub-family B member 6 (Homo sapiens), sequence (Q9NP58 whole entry, looked up): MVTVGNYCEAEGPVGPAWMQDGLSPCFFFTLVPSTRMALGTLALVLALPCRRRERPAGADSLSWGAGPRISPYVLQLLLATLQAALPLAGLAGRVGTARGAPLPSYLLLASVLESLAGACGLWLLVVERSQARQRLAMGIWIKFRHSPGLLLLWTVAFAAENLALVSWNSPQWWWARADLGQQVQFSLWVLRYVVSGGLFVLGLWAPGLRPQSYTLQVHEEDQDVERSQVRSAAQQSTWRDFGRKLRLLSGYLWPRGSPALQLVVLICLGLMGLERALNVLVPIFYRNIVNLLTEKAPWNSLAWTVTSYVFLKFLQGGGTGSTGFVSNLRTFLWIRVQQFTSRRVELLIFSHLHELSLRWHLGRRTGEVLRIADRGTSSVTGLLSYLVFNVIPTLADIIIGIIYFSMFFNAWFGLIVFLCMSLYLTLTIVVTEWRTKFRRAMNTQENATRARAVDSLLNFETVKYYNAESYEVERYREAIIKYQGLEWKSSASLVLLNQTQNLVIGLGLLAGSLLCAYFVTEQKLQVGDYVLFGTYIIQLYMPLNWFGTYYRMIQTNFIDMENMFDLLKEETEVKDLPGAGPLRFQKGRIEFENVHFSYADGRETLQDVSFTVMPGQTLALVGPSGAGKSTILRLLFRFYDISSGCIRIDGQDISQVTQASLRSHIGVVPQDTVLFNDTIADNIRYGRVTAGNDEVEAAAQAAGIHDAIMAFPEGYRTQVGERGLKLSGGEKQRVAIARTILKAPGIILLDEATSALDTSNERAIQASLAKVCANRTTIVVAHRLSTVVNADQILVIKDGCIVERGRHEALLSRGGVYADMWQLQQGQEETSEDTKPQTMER

[16] = promoters of myeloid differentiation in arrested cells, primary screen, cell-based, GFP/MAC1 double positive, flow cytometry, validation set (AID 588685;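 active = differentiation response of at least 50%, scaled between solvent and reference control, from cells with both markers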;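 note: compound exposure lasts four days before antibody staining and flow analysis; 0% = DMSO wells and 100% = 5 µM fulvestrant positive control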); conditions: ER-HoxA9 marrow cells, stronger effect = higher value, normalized: vehicle 0, fulvestrant 100

COc1ccc(/C=C/C(=O)c2cc3cccc(OC)c3oc2=O)cc1
57.4%: double positive events [6]
inactive: percent of DMSO control GFP [1] 103% | GFP response vs DMSO [2] 106% | percent response of DMSO control [3] 103% | GFP response vs DMSO [4] 106% | GFP response, % of DMSO [5] 95.7% | vesicle binding response [6] 172% | inhibition [7] -11.8% | superoxide response (% of plate) [8] 107% | aptamer binding inhibition [9] 0% | response [10] 7.46% | inhibition [11] 4.15% | response [12] 1.33% | binding (% of control) [13] 96% | efflux inhibition (fraction of control) [14] 0.03 | inhibition [15] -11% | differentiation response [16] 2.74%

O=C(O)Cc1ccc(O)c(F)c1
61.7%: double positive events [6]
inactive: percent of DMSO control GFP [1] 91.5% | GFP response vs DMSO [2] 135% | percent response of DMSO control [3] 101% | GFP response vs DMSO [4] 80.9% | GFP response, % of DMSO [5] 91% | vesicle binding response [6] 175% | inhibition [7] -9.06% | superoxide response (% of plate) [8] 111% | aptamer binding inhibition [9] 4% | response [10] -7.58% | inhibition [11] 5.41% | response [12] 1.04% | binding (% of control) [13] 100% | efflux inhibition (fraction of control) [14] 0.19 | inhibition [15] 10% | differentiation response [16] -4.09%

COc1ccccc1C(=O)Nc1cc2cc(Br)ccc2oc1=O
inactive: percent of DMSO control GFP [1] 101% | GFP response vs DMSO [2] 106% | percent response of DMSO control [3] 96% | GFP response vs DMSO [4] 99.4% | GFP response, % of DMSO [5] 101% | vesicle binding response [6] 30.4% | inhibition [7] -4.61% | superoxide response (% of plate) [8] 97.2% | aptamer binding inhibition [9] 3% | response [10] 4.22% | inhibition [11] -7.21% | response [12] -0.54% | binding (% of control) [13] 101% | efflux inhibition (fraction of control) [14] -0.47 | inhibition [15] 12% | differentiation response [16] -5.68%
58.5%: double positive events [6]

Cc1nc2ccccn2c(=O)c1CCN1CCC(C(=O)c2ccc(F)cc2)CC1
56.6%: double positive events [6]
inactive: percent of DMSO control GFP [1] 103% | GFP response vs DMSO [2] 105% | percent response of DMSO control [3] 104% | GFP response vs DMSO [4] 101% | GFP response, % of DMSO [5] 104% | vesicle binding response [6] 166% | inhibition [7] -26.6% | superoxide response (% of plate) [8] 95.8% | aptamer binding inhibition [9] 0% | response [10] -22.4% | inhibition [11] 51.2% | response [12] -1.11% | binding (% of control) [13] 106% | efflux inhibition (fraction of control) [14] -0.025 | inhibition [15] 2% | differentiation response [16] -10.4%

CN1CCN(CC/C=C2/c3ccccc3Sc3ccc(S(=O)(=O)N(C)C)cc32)CC1
inactive: percent of DMSO control GFP [1] 102% | GFP response vs DMSO [2] 109% | percent response of DMSO control [3] 94.5% | GFP response vs DMSO [4] 109% | GFP response, % of DMSO [5] 94.8% | vesicle binding response [6] 202% | inhibition [7] 23% | superoxide response (% of plate) [8] 86% | aptamer binding inhibition [9] 4% | response [10] -1.99% | inhibition [11] -4.59% | response [12] 11% | binding (% of control) [13] 84.3% | efflux inhibition (fraction of control) [14] 0.02 | inhibition [15] 28% | differentiation response [16] -13.3%
68.4%: double positive events [6]

CC(=O)N1CCN2C(=O)C1CCCC(=O)c1cc(C(C)C)ccc12 (stereo not given)
55.3%: double positive events [6]
inactive: percent of DMSO control GFP [1] 99.5% | GFP response vs DMSO [2] 90.8% | percent response of DMSO control [3] 103% | GFP response vs DMSO [4] 82.8% | GFP response, % of DMSO [5] 91.2% | vesicle binding response [6] 234% | inhibition [7] -4.52% | superoxide response (% of plate) [8] 94.5% | aptamer binding inhibition [9] 6% | response [10] 0.52% | inhibition [11] -5.05% | response [12] 0.04% | binding (% of control) [13] 103% | efflux inhibition (fraction of control) [14] -0.24 | inhibition [15] 9% | differentiation response [16] 20%

Cc1ccc(S(=O)(=O)NC(=O)Nc2cc(C)ccc2F)cc1
active: inhibition [11] 56.9% | efflux inhibition (fraction of control) [14] 0.64
62.3%: double positive events [6]
inactive: percent of DMSO control GFP [1] 102% | GFP response vs DMSO [2] 105% | percent response of DMSO control [3] 93.1% | GFP response vs DMSO [4] 82.2% | GFP response, % of DMSO [5] 96.5% | vesicle binding response [6] 1090% | inhibition [7] 2.66% | superoxide response (% of plate) [8] 110% | aptamer binding inhibition [9] 2% | response [10] -5.23% | response [12] -3.86% | binding (% of control) [13] 92.9% | inhibition [15] -2% | differentiation response [16] 34.5%

COc1ccc(CNCCC2(C(C)C)CCOC(C)(C)C2)cc1 (stereo not given)
inactive: percent of DMSO control GFP [1] 99.2% | GFP response vs DMSO [2] 107% | percent response of DMSO control [3] 101% | GFP response vs DMSO [4] 88.7% | GFP response, % of DMSO [5] 97.2% | vesicle binding response [6] 52.5% | inhibition [7] -7.72% | superoxide response (% of plate) [8] 106% | aptamer binding inhibition [9] 3% | response [10] -6.71% | inhibition [11] -2.2% | response [12] 2.72% | binding (% of control) [13] 97.2% | efflux inhibition (fraction of control) [14] -0.1 | inhibition [15] -1% | differentiation response [16] 0.24%
55.9%: double positive events [6]

COc1ccc(C(=O)O)cc1F
inactive: percent of DMSO control GFP [1] 104% | GFP response vs DMSO [2] 107% | percent response of DMSO control [3] 107% | GFP response vs DMSO [4] 94.8% | GFP response, % of DMSO [5] 103% | vesicle binding response [6] 151% | inhibition [7] -1.09% | superoxide response (% of plate) [8] 105% | aptamer binding inhibition [9] 3% | response [10] 3.73% | inhibition [11] 15.5% | response [12] -13.5% | binding (% of control) [13] 102% | efflux inhibition (fraction of control) [14] -0.09 | inhibition [15] -3% | differentiation response [16] -8.96%
65.5%: double positive events [6]

N/C(=N\OC(=O)CCCOc1ccc(Cl)cc1Cl)c1ccccn1
inactive: percent of DMSO control GFP [1] 103% | GFP response vs DMSO [2] 110% | percent response of DMSO control [3] 93.9% | GFP response vs DMSO [4] 107% | GFP response, % of DMSO [5] 86.8% | vesicle binding response [6] 11.6% | inhibition [7] 9.71% | superoxide response (% of plate) [8] 106% | aptamer binding inhibition [9] 0% | response [10] 2.49% | inhibition [11] -27.4% | response [12] -2.42% | binding (% of control) [13] 105% | efflux inhibition (fraction of control) [14] -0.12 | inhibition [15] 7% | differentiation response [16] -5.68%
59.3%: double positive events [6]

Source: PubChem BioAssay
